# From ChEMBL document CHEMBL1157539, “Thousands of chemical starting points for antimalarial lead identification” (Nature, 2010)
# Test system: HepG2
# Assay: GSK_TCMDC: Percent inhibition of human HepG2 cell line. Test compounds present at 10uM.
# Format: functional
row,Structure (SMILES),Inhibition [%]
1,COc1ccc(-c2ccc(NC(=O)c3cccc(Cl)c3)c(F)c2)cc1CN1CCCN(C)CC1.O=C(O)C(F)(F)F,43
2,Br.CC(CCON1C(N)=NC(N)=NC1(C)C)c1ccc(Cl)c(Cl)c1 (stereo unspecified),60
3,O=C1Nc2cccc3c2C1(CCCCCN1CCC(c2c[nH]c4ccncc24)CC1)CCC3 (stereo unspecified),8
4,COc1cc(C(F)(F)F)c2cc(CNCCCNc3nc4ccccc4[nH]3)[nH]c2c1,60
5,CN1CCC(N2CCN(c3ccc4c(=O)nc(CCc5cccc(F)c5F)n(CC(=O)N(C)Cc5ccc(-c6ccc(C(F)(F)F)cc6)cc5)c4n3)CC2)CC1.O=C(O)C(O)C(O)C(=O)O,15
6,Oc1ccc(CCNCc2ccc(OCc3ccccc3)c(OCc3ccccc3)c2)cc1,31
7,CC[C@H](C)CNC(=O)c1cncc(-c2ccc(CNCCOc3ccccc3)cc2)c1.O=C(O)C(F)(F)F,7
8,COc1cc(NC(=O)c2cccc([N+](=O)[O-])c2)cc(S(=O)(=O)c2ccc(Cl)cc2)c1,0
9,O=C(N[C@@H](Cc1ccccc1)[C@H](O)CNCCC(F)(F)F)c1cccc(OCC2CC2)c1,0
10,CCN1CCC(NCc2ccc(-c3ccc(Cl)s3)cc2)CC1,42
11,O=C(Nc1cccc(CN2CCCN(Cc3ccc(O)cc3)CC2)c1)c1ccc2ccccc2c1.O=C(O)C(F)(F)F,20
12,Br.Oc1ccc(CCNCCCCCCNCCc2ccc(Br)cc2)cc1O,2
13,CC(=O)Nc1ccc2[nH]cc(C3CCN(CC4CCN(C(=O)/C=C/c5ccc(Cl)c(Cl)c5)CC4)CC3)c2n1,21
14,Cc1ccc(Nc2nc(C)cc(N3CCN(c4ccccc4)CC3)n2)cc1,4
15,NS(=O)(=O)c1cccc(Nc2nccc(-c3c(-c4cccc(NC(=O)c5c(F)cccc5F)c4)nn4ccccc34)n2)c1,81
16,Br.CCCOc1ccc(CCCON2C(N)=NC(N)=NC2(C)C)cc1,65
17,Cc1nn(-c2cccc(Cl)c2)c2c1C(C(=O)c1ccc3c(c1)OCO3)CC(=O)N2 (stereo unspecified),5
18,CC(C)c1ccc(NC(=O)NCCCC2CCCN(CCCCCNC(=O)/C=C/c3ccc(Cl)c(Cl)c3)C2)cc1 (stereo unspecified),25

row,Structure (SMILES),Inhibition [%]
1,CCN1CCC(N(Cc2ccc(-c3ccc(C(F)(F)F)cc3)cc2)C(=O)Cn2c(CCc3cccc(F)c3F)cc(=O)c3cn(C)nc32)CC1.O=C(O)C(O)C(O)C(=O)O,27
2,COc1cc(Cc2cnc(N)nc2N)c2c(c1OC)OC(C)C=C2 (stereo unspecified),0
3,CCCC(CNCc1ccc(Cl)c(C(F)(F)F)c1)CNc1nc2cnccc2[nH]1.Cl (stereo unspecified),26
4,CC(C)c1cc(C(=O)N[C@@H](Cc2ccccc2)[C@H](O)CNC2CCCCC2)cc(N2CCCC2=O)c1,0
5,CC1CCC(C(C)C)C(OC(=O)CSc2nnc3c(n2)[nH]c2ccccc23)C1 (stereo unspecified),0
6,Cc1cc(C)cc(OCC(O)CN(Cc2cc(Cl)cc(Cl)c2)C(=O)Nc2ccc([N+](=O)[O-])cc2)c1 (stereo unspecified),0
7,COc1ccc(C2CCN(C#N)C2)cc1OC1CCCC1 (stereo unspecified),9
8,COc1ccc(-n2cc(CNCCCn3ccnc3)c(-c3cccc(F)c3)n2)cc1,21
9,COc1cccc2cc(C(=O)N[C@@H](CC(C)C)C(=O)Nc3cc(F)ccc3Br)oc12,7
10,COc1cc2nc(NCCCN3CCCCC3)nc(NCc3ccccc3)c2cc1OC,12
11,CC1(C)[C@H]2CC[C@@H](CNc3nc(NCC(=O)Nc4ccc5ccccc5c4)nc(N4CCC(N5CCCC5)CC4)n3)[C@@H]1C2,6
12,Cc1cc(=NN=Cc2ccccn2)c2cc(F)ccc2[nH]1,9
13,O=C(NCc1ccccc1)NC(CCCN1CCC(Oc2cccc(Cl)c2)CC1)c1ccc(Cl)c(Cl)c1 (stereo unspecified),15
14,O=C(O)C(F)(F)F.OCC1CCN(Cc2ccc(-c3ccc(-c4nc5cc(C(F)(F)F)ccc5[nH]4)s3)cc2)CC1,35
15,Br.Cc1cc(Br)c(OCCCON2C(=N)N=C(N)NC2(C)C)c(Br)c1,62
16,CC(C)CNCc1cccc(-c2cccc(CN(CCCN3CCN(C)CC3)C(=O)NC3CCCCC3)c2)c1.O=C(O)C(F)(F)F,16
17,O=[N+]([O-])c1ccc2ncnc(Nc3ccc(F)c(Cl)c3)c2c1,0
18,Cc1cccc2nc(-c3cccc(-c4ccc(CN5CCC(C(N)=O)CC5)cc4)c3)[nH]c12.O=C(O)C(F)(F)F,0
